# Data published in PubChem BioAssay AID2384 (Southern Research Specialized Biocontainment Screening …, 2010).
# In all, about 2,300 compounds went through this assay and about 1,100 (48%) were called active. How the calls were made is not given here. The set was probably picked from earlier hits. Some of the results follow. Entries with a potency or affinity are not part of this list.
# Assay: S. typhi counter-screen signal inhibition – fluorescence, 4 h, counter-screen for PhoP regulon inhibitor project, dose response (AID 2384)
# Settings: S. typhi GFP reporter counter-screen; series mostly up to 150 µM
row,SMILES,inhibition
1,COc1ccc(C(CC(=O)O)NC(=O)C2CCCCC2)cc1 (stereo unspecified),inactive
2,COc1ccc(CCNC(=O)Cn2c(=O)n(CC3CCCO3)c(=O)c3ccccc32)cc1OC (stereo unspecified),inactive
3,COc1ccc(OC)c(-c2cc(C(=O)Nc3ccc(F)cc3F)no2)c1,inactive
4,Cc1nc(N2CCOCC2)c2c(C)c(C(=O)Nc3ccccc3C(F)(F)F)sc2n1,inactive
5,O=C(Cn1nc(Cl)nc1Cl)c1ccc([N+](=O)[O-])cc1,inactive
6,CC1CC(C)CN(S(=O)(=O)c2ccc3c(c2)oc(=O)n3CC(=O)N(C)Cc2ccccc2)C1 (stereo unspecified),inactive
7,Cc1cc(=O)n2nc(N3CCCC(C(=O)NC4CCCCC4C)C3)sc2n1 (stereo unspecified),inactive
8,Cc1nnc(SCC(=O)Nc2cc(S(=O)(=O)N3CCCC3)ccc2Cl)s1,inactive
9,CCOc1ccc(S(=O)(=O)N2CCC(C(=O)NCCN3CCOCC3)CC2)cc1C,inactive
10,CCCCCCCCn1ccc(=N)cc1,inactive
11,CCN(CC)CCn1nc(C)nc1-c1ccccc1O,inactive
12,CCN1c2ccccc2NC2N=C(OC)C(c3ccccc3)C21 (stereo unspecified),inactive
13,O=C(Nc1ccc(F)cc1)c1ccc2snnc2c1,inactive
14,Clc1ccc(CN2CCN(/N=C/c3ccco3)CC2)cc1,inactive
15,C=CCn1c(C)cc(C(=O)CSc2n[nH]c(N)n2)c1C,inactive
16,COc1ccc(NC(=O)N2CCc3ccccc32)cc1,inactive
17,O=C(CCl)NC1CCCc2ccccc21 (stereo unspecified),inactive
18,Cc1c(NC(=O)OCc2ccccc2)c(=O)n(-c2ccccc2)n1C,inactive
19,Cc1c(-n2cc(C(=O)c3ccccc3O)cc(C#N)c2=O)c(=O)n(-c2ccccc2)n1C,inactive
20,Cc1csc2ncc(C(=O)Nc3ccon3)c(=O)n12,inactive
21,O=C(CCn1cccc1)Nc1ccc(OC(F)(F)F)cc1,inactive
22,O=C(O)C1CCCCC1C(=O)NCCc1ccncc1 (stereo unspecified),inactive
23,N/C(=N\OC(=O)COc1ccc2ccccc2c1)c1ccccn1,inactive

row,SMILES,inhibition
1,CCOC(=O)C(O)(NC(=O)c1cccnc1)C(F)(F)F (stereo unspecified),inactive
2,COc1ccc(N(C(=O)c2cccnc2)S(=O)(=O)c2ccc(F)cc2)cc1,inactive
3,N/C(=N\OC(=O)C(c1ccccc1)c1ccccc1)c1ccncc1,inactive
4,O=C(Nc1ccc(S(=O)(=O)N2CCCC2)cc1)c1cccnc1,inactive
5,O=C(O)c1[nH]c2ccc(Br)cc2c1CCN1C(=O)c2cccc([N+](=O)[O-])c2C1=O,inactive
6,CCOC(=O)C(NC(C)=O)(OCc1ccc(F)cc1)C(F)(F)F (stereo unspecified),inactive
7,COc1cccc(/C=N/NC(=O)CNC(=O)CCc2ccccc2)c1O,inactive
8,COc1ccc(C2CC(=O)N3CN(Cc4ccco4)CSC3=C2C#N)cc1 (stereo unspecified),inactive
9,C=CCNC(=O)NC(=O)COC(=O)/C(C#N)=C/c1ccc(OC)cc1,inactive
10,O=C(Nc1cccc(OCC(=O)N2CCOCC2)c1)c1cccc([N+](=O)[O-])c1,inactive
11,N/C(=N\OC(=O)N1CCOCC1)c1ccccc1,inactive
12,CCC(C)(c1ccc(C(=O)OC)s1)c1ccc(C(=O)OC)s1,inactive
13,CC(C)(C)c1ccc(NC(=O)COc2ccc(-n3ccnc3)cc2)cc1,inactive
14,CCOC(=O)C1CCN(Cc2nc(-c3ccc(OC)c(OC)c3)no2)CC1,inactive
15,CC1=C([N+](=O)[O-])C(c2ccccc2)C2=C(N1)c1ccccc1C2=O (stereo unspecified),inactive
16,CCSC1=NCN(CCCC(=O)O)CN1,inactive
17,Cc1ccc(CNC(=O)CCC(=O)Nc2nnc(C)s2)cc1,inactive
18,COc1ccc(CC(=O)Nc2ncc([N+](=O)[O-])s2)cc1OC,inactive
19,O=C(Nc1ccc(N2CCOCC2)cc1)c1ccc(S(=O)(=O)NCc2ccco2)cc1,inactive
20,O=C(NCc1ccccn1)c1nc(Cn2ccc([N+](=O)[O-])n2)no1,inactive
21,CC(C)NC(=O)Nc1ccc(Br)cc1Cl,inactive
22,CCC1Oc2ccc(C)cc2N(CC(=O)NCC2COc3ccccc3O2)C1=O (stereo unspecified),inactive
23,CSCCC(NC(=O)c1ccc(Br)cc1)C(=O)O (stereo unspecified),inactive

row,SMILES,inhibition
1,CCS(=O)(=O)N1CCN(C(=O)c2ccco2)CC1,inactive
2,CCCCOc1ccc(OCCNC(=O)c2ccco2)cc1,inactive
3,CCOc1ccc(NC(=O)c2ccc(N)cc2)cc1,inactive
4,CCCN(CCC)CC(=O)Nc1cccc2c1OCO2,inactive
5,Cc1nc2ccccn2c1/C(O)=C1\C(=O)C(=O)N(CCN2CCOCC2)C1c1cccnc1 (stereo unspecified),inactive
6,COc1cccc(C(=O)N(CN2CCCC2=O)c2cc(C)on2)c1,inactive
7,CCCCCCC(=O)N(O)C1CC(=O)N(Cc2ccccc2)C1=O (stereo unspecified),inactive
8,COc1cc(C)nc(N2CCCC(C(=O)NCC(C)C)C2)n1 (stereo unspecified),inactive
9,CCN1C(=O)NC(c2ccccc2)C1=O (stereo unspecified),inactive
10,O=C(Cn1cnc2cc([N+](=O)[O-])ccc2c1=O)Nc1ccccc1Cl,inactive
11,O=C(Cn1cc(/C=C\[N+](=O)[O-])c2ccccc21)Nc1ccccc1,inactive
12,O=[N+]([O-])c1ccc(CN2CCSCC2)cc1,inactive
13,CCOc1ccc2ccccc2c1C(=O)N[C@@H]1C(=O)N2[C@@H]1SC(C)(C)[C@@H]2C(=O)O,inactive
14,O=C(CN(CCc1ccccc1)C(=O)CNS(=O)(=O)c1ccc(F)cc1)NCC1CCCO1 (stereo unspecified),inactive
15,CCOc1cc(C2NC(=O)N(C)C(C)=C2[N+](=O)[O-])ccc1OC(C)=O (stereo unspecified),inactive
16,COc1ccccc1/C=N/N1C(=O)c2cccc3cccc(c23)C1=O,inactive
17,O=C(c1ccccc1F)N1C(=O)c2cccc3cccc1c23,inactive
18,COCc1[nH]nc2c1C(c1ccc(OC)cc1)C(C#N)=C(N)O2 (stereo unspecified),inactive
19,Cn1c(C(O)c2ccccc2F)nc(Cl)c1Cl (stereo unspecified),inactive
20,Cc1cc(Br)cc2cn[nH]c12,inactive
21,CC(C)c1c(O)nc(SCC(=O)N2CCOCC2)[nH]c1=O,inactive
22,Cc1cc(C(=O)Cn2cncn2)c(C)n1CCc1ccc(F)cc1,inactive
23,CC(C)(C)SCCNC(=O)c1ccccc1,inactive

row,SMILES,inhibition
1,O=C1C2=C(Nc3ccccc3SC2c2ccco2)c2ccccc21 (stereo unspecified),inactive
2,Brc1ccc2nc(-c3c[nH]c4ccccc34)cn2c1,inactive
3,c1csc(-n2nc3ccccc3n2)c1,inactive
4,CCNC(=S)Nc1cc(-c2ccc(Cl)cc2)[nH]n1,inactive
5,O=S(=O)(Nc1ncccn1)c1ccc(NC(=S)Nc2ccccc2Cl)cc1,inactive
6,Cc1ccc(CCNC(=O)c2cc(S(=O)(=O)N3CCCCC3)c[nH]2)cc1,inactive
7,O=c1c2ccccc2nc(COc2ccccc2)n1/N=C/c1ccc(O)cc1O,inactive
8,O=C(N/N=C/c1c(Cl)nc2ccccn2c1=O)c1cccnc1,inactive
9,COc1nnc(-c2ccc(N3CCOCC3)c(NC(=O)c3ccc(C)cc3)c2)c2ccccc12,inactive
10,CC(C)(C)NC(=O)NC(=O)COC(=O)CCC1CCCC1,inactive
11,COc1ccc(OC)c(CCNC(=O)CS(=O)(=O)Cc2nc(-c3ccccc3C)oc2C)c1,inactive
12,COc1nccnc1NS(=O)(=O)c1ccc(N=Cc2c(C)[nH]n(-c3ccc(C)c(C)c3)c2=O)cc1,inactive
13,COc1ccc(NC(=O)c2cc(Br)c(Br)s2)cn1,inactive
14,COc1cc2[nH]c(=S)n(CC3CCCO3)c(=O)c2cc1OC (stereo unspecified),inactive
15,Cc1cc([N+](=O)[O-])nn1CC(=O)Nc1cccc2nonc12,inactive
16,CN1CCN(c2ccccc2NC(=O)c2cc3c(s2)-c2ccccc2OC3)CC1,inactive
17,COc1ccc(C)cc1S(=O)(=O)N1CCCC(C(=O)NCC2CCCO2)C1 (stereo unspecified),inactive
18,COc1ccc(NC(=O)COC(=O)c2ccc([N+](=O)[O-])o2)cc1Cl,inactive
19,Cc1cc2oc(C(=O)NCc3ccncc3)c(C)c2cc1C,inactive
20,O=C(Nc1ccc(Cc2ccncc2)cc1)c1cccs1,inactive
21,O=C(Nc1ccc(N2CCOCC2)c(Cl)c1)c1ccccc1F,inactive
22,C/C(Cn1nnc([N+](=O)[O-])n1)=N\NC(=O)c1ccccc1,inactive
23,Cc1onc(C(=O)/C=C/N(C)C)c1C(=O)Nc1nccs1,inactive

row,SMILES,inhibition
1,Cc1cc(C)c2c(=O)[nH]c(SCC(=O)N3CCCCC3)nc2n1,inactive
2,COc1ccc(C2C(C(=O)N3CCC4(CC3)OCCO4)CC(=O)N2c2ccc(OC)cc2)cc1 (stereo unspecified),inactive
3,COc1ccc(-c2cc(C(=O)Nc3ccc(S(=O)(=O)Nc4onc(C)c4C)cc3)c3ccccc3n2)cc1OC,inactive
4,CCOc1ccc(N2C(=O)CN(O)C=C3N=c4ccccc4=C32)cc1,inactive
5,COc1ccc(-c2nc3cc(NC(=O)Cc4ccc(OC)c(OC)c4)ccc3o2)cc1,inactive
6,CC(=O)c1ccc(NC(=O)CN2CCCCCC2)cc1,inactive
7,C[N+]1(CC2COC3(CCCCC3)O2)CCCCC1 (stereo unspecified),inactive
8,COc1ccc(NC(=O)C2CCCN(C(=O)NC3CCCCC3)C2)cc1OC (stereo unspecified),inactive
9,CCn1nnnc1SCC(=O)c1cc(Cl)ccc1OC,inactive
10,O=c1cc(-c2ccccc2)nc2nc(-c3ccco3)[nH]n12,inactive
11,C#CCOCCOCCOCCNc1nc(N2CCN(C(=O)CCCCCCCCCCNC(=O)[C@H]([C@@H](C)CC)n3cc(CCCCCN)nn3)CC2)nc(N2CCN(C(=O)CCCCCCCCCCNC(=O)[C@@H]([C@H](C)O)n3cc(C)nn3)CC2)n1,inactive
12,CS(=O)(=O)N1CC(C(=O)NC2CC2)Oc2ccc(Cl)cc21 (stereo unspecified),inactive
13,CCOC(=O)C1=C(C)NC(SCC(N)=O)=C(C#N)C1c1ccncc1 (stereo unspecified),inactive
14,Cc1ccc(SCc2[nH]nc3c2C(c2cccnc2)C(C#N)=C(N)O3)cc1 (stereo unspecified),inactive
15,CN(CC(=O)NCc1ccncc1)S(=O)(=O)c1ccccc1,inactive
16,COCCNC(=S)N=Nc1c(O)[nH]c2ccc([N+](=O)[O-])cc12,inactive
17,c1ccc2c(c1)nc(N1CCOCC1)c1c3ccccc3[nH]c21,inactive
18,Cc1cc(C)c(CSc2ncnc3nc[nH]c23)c(C)c1,inactive
19,O=C(c1ccco1)N1CCCN(Cc2nc(-c3ccc4c(c3)OCO4)no2)CC1,inactive
